The values below come from PubChem BioAssay (Tox21).

Test [1] in a line: qHTS assay to identify small molecule antagonists of the glucocorticoid receptor (GR) signaling pathway - cell viability counter screen (AID 720693; note: nearly all actives have a fitted effect of over 55% in size). (In qHTS, concentration-response curves come from the screen itself.)
A short description of test [2]: qHTS assay for identifying genotoxic compounds that show differential cytotoxicity against isogenic chicken DT40 cell lines with known DNA damage response pathways - wild type cell line (AID 743012). Note: nearly all actives have a fitted effect of over 60% in size. Note: potency is the fitted concentration of half-maximal effect. The method in brief:
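First, wild type DT40 cells were plated at 300 per well and equilibrated about 0.5 h at 37 C/5% CO2. Next, compounds in DMSO were added and exposure lasted 40 h. Finally, CellTiter-Glo was added for 30 min at room temperature and luminescence recorded.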

Test [3] is described as follows: qHTS assay for identifying genotoxic compounds that show differential cytotoxicity against isogenic chicken DT40 cell lines with known DNA damage response pathways - Rad54/Ku70 mutant cell line (AID 743015). Note: nearly all actives have a fitted effect of over 60% in size. Note: potency is the fitted concentration of half-maximal effect.
Test [4] in a line: qHTS assay to identify small molecule antagonists of the androgen receptor (AR) signaling pathway - cell viability counter screen (AID 743033; note: nearly all actives have a fitted effect of over 45% in size).
Test [5] concerns the target Androgen receptor (Homo sapiens) (UniProt P10275). Description: qHTS assay to identify small molecule antagonists of the androgen receptor (AR) signaling pathway (AID 743035; active = well fitted inhibition curve with a large enough effect in the signal ratio in the repeat runs, not every such curve was filed as active; the % refers to the signal ratio). The essentials:
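Beta-lactamase FRET read (2 h RT incubation with LiveBLAzer B/G) following 16 h of compound plus R1881 treatment of AR-UAS-bla HEK293 cells, which had been pre-incubated 4 h at 37C.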

For test [6] the target is unchanged. The test is described as follows: qHTS assay to identify small molecule agonists of the androgen receptor (AR) signaling pathway (AID 743036; active = well fitted activation curve with a large enough effect in the signal ratio in the repeat runs, with a control signal flat, not every such curve was filed as active; the % refers to the signal ratio). The essentials:
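HEK293 cells stably carrying a UAS-driven beta-lactamase reporter (GeneBLAzer AR-UAS-bla-GripTite) were plated at 2,000 cells/well, rested 4 h at 37C, then exposed to compounds in DMSO for 16 h. LiveBLAzer B/G FRET substrate was added for 2 h at room temperature; fluorescence read.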

Test [7] shares this target. The test is described as follows: qHTS assay to identify small molecule agonists of the androgen receptor (AR) signaling pathway using the MDA cell line (AID 743040; note: nearly all actives have a fitted effect of over 20% in size). The method in brief: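 After a 5 h incubation at 37C and 0% CO2, MDA-kb2 reporter cells were dosed with compounds in DMSO and kept 16 h under the same conditions. Luciferase activity was then read as luminescence with ONE-Glo.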

Test [8] in a line: qHTS assay to identify small molecule antagonists of the androgen receptor (AR) signaling pathway using the MDA cell line - cell viability counter screen (AID 743041; note: nearly all actives have a fitted effect of over 45% in size; note: potency is the fitted concentration of half-maximal effect). The essentials: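 R1881-driven MDA-kb2 AR-luc cells, 3,000/well, were dosed with library compounds for 16 h; cell health came from CellTiter-Fluor fluorescence in the reporter wells.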
Test [9] concerns the target Androgen receptor (Homo sapiens) (UniProt P10275). Description: qHTS assay to identify small molecule antagonists of the androgen receptor (AR) signaling pathway using the MDA cell line (AID 743042; note: nearly all actives have a fitted effect of over 55% in size). The essentials:
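Antagonist mode: compounds plus R1881 agonist added to MDA-kb2 AR-luc cells, incubated 16 h at 37C. Luciferase reporter luminescence quantified, with multiplexed CellTiter-Fluor readout for cell viability.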

The nature of test [10]: qHTS assay for identifying genotoxic compounds that show differential cytotoxicity against isogenic chicken DT40 cell lines with known DNA damage response pathways - Rev3 mutant cell line (AID 743014). Note: nearly all actives have a fitted effect of over 55% in size. Note: potency is the fitted concentration of half-maximal effect.

Structures are written as SMILES. Several values for one entry are separate records, joined by “and”; a condition that tells them apart may be missing. Equal values may be shown once. Inconclusive results are not listed. Where a structure was tested more than once in an assay, its records may differ in their call. Activity calls are given as the source filed them. Unless noted, calls come from the whole dose curve; as a rule, active = well fitted curve in the direction sought with a large enough effect in the repeat runs; inconclusive = weak or mixed curves; inactive = no such curve, though single readings can be large; an effect the other way counts as inactive or inconclusive.

Androgen receptor (Homo sapiens), sequence (P10275 whole entry, looked up): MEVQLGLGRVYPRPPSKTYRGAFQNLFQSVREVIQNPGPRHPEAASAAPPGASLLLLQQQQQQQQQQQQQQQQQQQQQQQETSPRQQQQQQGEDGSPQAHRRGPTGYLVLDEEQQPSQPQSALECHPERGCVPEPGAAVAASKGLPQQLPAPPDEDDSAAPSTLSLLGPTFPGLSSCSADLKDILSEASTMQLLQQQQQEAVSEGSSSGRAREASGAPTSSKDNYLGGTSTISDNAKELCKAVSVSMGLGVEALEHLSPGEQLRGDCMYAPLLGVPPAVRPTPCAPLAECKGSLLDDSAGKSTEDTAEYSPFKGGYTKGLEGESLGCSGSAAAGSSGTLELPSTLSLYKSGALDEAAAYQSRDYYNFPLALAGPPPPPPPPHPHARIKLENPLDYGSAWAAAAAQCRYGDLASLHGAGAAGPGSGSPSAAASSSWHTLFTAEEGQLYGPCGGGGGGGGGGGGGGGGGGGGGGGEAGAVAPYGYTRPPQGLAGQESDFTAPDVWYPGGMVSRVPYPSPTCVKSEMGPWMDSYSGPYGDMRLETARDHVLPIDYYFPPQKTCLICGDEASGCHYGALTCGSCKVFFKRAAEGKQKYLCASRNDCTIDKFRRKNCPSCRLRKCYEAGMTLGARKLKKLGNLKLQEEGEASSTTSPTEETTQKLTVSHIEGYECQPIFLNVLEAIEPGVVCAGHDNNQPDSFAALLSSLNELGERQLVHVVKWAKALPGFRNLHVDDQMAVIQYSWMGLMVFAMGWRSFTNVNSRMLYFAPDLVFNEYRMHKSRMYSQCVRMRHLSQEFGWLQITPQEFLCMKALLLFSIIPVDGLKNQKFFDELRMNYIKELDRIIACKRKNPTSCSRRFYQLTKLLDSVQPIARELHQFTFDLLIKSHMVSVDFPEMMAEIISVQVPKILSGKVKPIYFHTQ

For the molecule `Nc1nc2ncc(CNc3ccc(C(=O)N[C@@H](CCC(=O)O)C(=O)O)cc3)nc2c(=O)[nH]1`, the Potency result in test [1], in [2], in test [3], in [4] and in test [8] was “inactive” throughout. Moreover, the molecule was called inactive in test [5], in [6], in test [7] and in test [9].
Take `C=C(C)C(=O)OCCCCCC`: the Potency entry in [1], in test [2], in [3], in [4] and in test [8] was “inactive” in each case.
For `OC[C@@H](O)[C@H](O)[C@H](O)[C@@H](O)CO`, the Potency result in test [1], in test [2], in test [3], in [4] and in test [8] was “inactive” each time.
As to `Cc1cc(O)cc(C)c1Cl`, the Potency entry in [1], in [10], in test [3], in test [4] and in test [8] was “inactive” each time.
`C[C@@H](O)[C@H]1C(=O)N2C(C(=O)O)=C(S[C@@H]3CN[C@H](C(=O)N(C)C)C3)[C@H](C)[C@H]12`: the Potency entry in test [1], in test [2], in [3], in test [4] and in test [8] was “inactive” in each case.
As to `O=C1CCCCC1`, the Potency result in test [1], in test [10], in test [3], in test [4] and in test [8] was “inactive” throughout. For the same molecule, the outcome in test [5], in [6], in test [7] and in [9] was inactive.
`Cn1c([N+](=O)[O-])cnc1COC(N)=O`: the Potency result in test [1], in test [10], in test [3], in test [4] and in test [8] was “inactive” throughout.
Turning to `CCCCC(CC)C(=O)OCCOCCOCCOC(=O)C(CC)CCCC` (centres undefined), the Potency entry in test [1], in [3], in [4] and in test [8] was “inactive” throughout. In addition, the Potency in test [2] was 21.7 µM (active). Further, the outcome in [5], in test [6], in test [7] and in test [9] was inactive.
Regarding `Clc1ccc(Cl)c(Cl)c1Cl`, the Potency result in [1], in test [2], in [3], in test [4] and in test [8] was “inactive” throughout.
As to `CC1=C(/C=C/C(C)=C/C=C/C(C)=C/CO)C(C)(C)CCC1`, the Potency result in test [1], in test [4] and in [8] was “inactive” each time. Also, the Potency in test [2] was 28.8 µM (active); in test [3] it was 43.8 µM (active) and 25.7 µM (active).
As for `CC(=O)CCc1ccccc1`, the Potency entry in test [1], in test [2], in test [3], in [4] and in [8] was “inactive” throughout.
Regarding `C=C(C#N)C(=O)OCC`, the Potency result in test [1], in test [4] and in test [8] was “inactive” in each case. The Potency entry in [2] was “inactive and 43.3 µM (active)”; in [3] it was “inactive and 24.3 µM (active)”.
In the case of `Cc1ccc(C)c(C)c1`, the Potency result in test [1], in [10], in test [3], in [4] and in test [8] was “inactive” each time. Also, the result in test [5], in test [6], in [7] and in [9] was inactive.
In the case of `O=S(=O)(O)c1cc(S(=O)(=O)O)c2c(N=Nc3ccccc3)c(O)ccc2c1`, the Potency entry in [1], in [2], in test [3] and in test [4] was “inactive” each time. For the same molecule, in test [8], the Potency was 27.4 µM (active) and 38.6 µM (active).
With `O=C(c1ccc(O)cc1)c1ccc(O)cc1O`, the Potency result in test [1], in test [2], in test [10], in test [4] and in test [8] was “inactive” throughout.
Turning to `CC1COc2ccccc2N1C(=O)C(Cl)Cl` (centres undefined), the Potency result in [1] and in [4] was “inactive” throughout. For the same molecule, the Potency in [10] was 30.6 µM (active) and 24.3 µM (active); in [3] it was 61 µM (active) and 38.5 µM (active).
As for `C/C=C(C)/C=C/C=C(C)C`, the Potency result in [1], in [4] and in [8] was “inactive” each time. Also, the Potency was 61.1 µM (active) in [2] and 54.5 µM (active) in [3].
Consider `COC(=O)c1ccc(C(=O)OC)cc1`, for which the Potency result in test [1], in [2], in [3], in [4] and in test [8] was “inactive” in each case.
Take `Cc1ccc(C(=O)O)o1`: the Potency result in [1], in [2], in test [3], in test [4] and in test [8] was “inactive” throughout.
For the molecule `Clc1cc(Cl)c(Cl)cc1Cl`, the Potency result in test [1], in [2], in test [3], in [4] and in [8] was “inactive” in each case.
For the molecule `CCCCCCCCCCC=CC1CC(=O)OC1=O` (centres undefined), the Potency result in test [1], in test [2], in test [3], in [4] and in [8] was “inactive” each time.
With `C=CC(=O)OCCCCCCCC(C)C`, the Potency entry in test [1], in [4] and in test [8] was “inactive” throughout. The Potency entry is “inactive and 54.4 µM (active)” in test [10]; “inactive and 27.3 µM (active)” in [3]. Besides, the call in [5], in test [6], in [7] and in test [9] was inactive.
As for `O=C(O)c1cc(-c2ccccc2)nc2ccccc12`, the Potency result in test [1], in test [2], in test [3], in [4] and in [8] was “inactive” each time. Also, the result in test [5], in [6], in test [7] and in [9] was inactive.
Regarding `CC(C)(CO)COC(=O)C(C)(C)CO`, the Potency result in test [1], in test [10], in [3], in test [4] and in test [8] was “inactive” throughout. Besides, the call in [5], in test [6], in [7] and in [9] was inactive.
For the molecule `c1ccc2[nH]cnc2c1`, the Potency result in [1], in test [10], in [3], in test [4] and in [8] was “inactive” each time.
As to `C=C(C)C(=O)OCC(CC)(COC(=O)C(=C)C)COC(=O)C(=C)C`, the Potency entry in test [1], in test [4] and in test [8] was “inactive” in each case.
Regarding `CN(C)c1cccc(O)c1`, the Potency result in test [1], in test [3], in test [4] and in [8] was “inactive” each time.
In the case of `NS(=O)(=O)c1cc2c(cc1Cl)NC=NS2(=O)=O`, the Potency result in [1], in test [10], in [3], in [4] and in [8] was “inactive” throughout.
